High-throughput results as filed in PubChem BioAssay.
Rows were chosen to be rich in hits. Some 3.2% of all compounds tested hit in one or more screens of this group.
GDH-TPI counter – inhibits GDH-TPI coupling enzymes, artifact for Mtb FBA screen. GDH-TPI coupled enzyme counterscreen, NADH absorbance. inhibition, % at 4.8 µM. actives 1.2% (n = 360,000). AID 588335; in the data active means inhibition above about 30%;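 further: 0% = DMSO wells and 100% = wells lacking the enzyme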
Yp Topo-I inh – Y. pestis Topo-I inhibition via cleavage products. Y. pestis Topo-I cleavage product accumulation, plate reader. activity, % at 10 µM. actives 0.064% (n = 360,000). AID 504884; in the data active means activity above about 50%, passing the limit was not always enough
FBA Mtb inh – inhibitors of M. tuberculosis fructose-bisphosphate aldolase. actives 2.3% (n = 360,000). inhibition, % at 1 µM. P9WQA3. purified M. tuberculosis FBA, fluorescence read-out; in the data active means inhibition above about 27%;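 further: 0% = vehicle and 100% = reference inhibitor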
TcdB GH inh – inhibitors of Clostridioides difficile toxin B glycohydrolase. inhibition, % at 9.99 µM. TcdB glycohydrolase enzymatic assay, plate reader. actives 0.24% (n = 350,000). P18177; in the data active means inhibition above about 10%
PrPC surface inh – inhibitors of human cell surface prion protein PrPC. P04156. TR-FRET read-out. inhibition, % at 13.8 µM. actives 0.43% (n = 370,000). AID 720596; in the data active means inhibition above about 24%; further: 0% = median of the test wells and 100% = reference compound wells
* hit, by the source's call; . = not tested or not shown; + = active, no number.

SMILES	GDH-TPI counter	Yp Topo-I inh	FBA Mtb inh	TcdB GH inh	PrPC surface inh
N=c1c(C(=O)NC2CCCC2)cc2c(=O)n3ccccc3nc2n1CC1CCCO1 (stereo unspecified)	10	-7	+	-4	-58
O=C(COC(=O)c1cc(Cl)ccc1Cl)NC1CCCC1	3	0	4	-1	11
O=C(NCc1ccccc1CN1CCOCC1)c1ccc(-n2cccn2)cc1	10	8	4	0	1
C=CCNc1nc(-c2ccccn2)nnc1-c1ccccc1	5	-1	4	.	21
CCn1cc(/C=C(\NC(=O)c2ccccc2F)C(=O)NCCN2CCOCC2)c2ccccc21	33*	0	-6	1	-13
C[C@H]1CN([C@@H](C)CO)C(=O)c2cccc(NS(=O)(=O)c3ccccc3)c2O[C@@H]1CN(C)Cc1ccc(-c2ccccc2)cc1	.	.	.	-20	.
Cc1ccc(S(=O)(=O)N/N=C/c2ccc(O)c(O)c2)cc1[N+](=O)[O-]	33*	6	-3	-1	-5
CCOP(=O)(OCC)c1nc(-c2ccccc2)oc1N1CCCCC1	1	16	+	-4	7
C[C@H](CO)N1C[C@H](C)[C@H](CN(C)C(=O)c2ccc(F)cc2)Oc2cc(C3=CCCCC3)ccc2S1(=O)=O	.	.	.	-1	.
CCN(CC)CCCNc1oc(/C=C/c2ccccc2)nc1C#N	28	-16	+	0	-3
COc1ccc(S(=O)(=O)Nc2ccc3c(c2)CC(=O)N([C@@H](C)CO)C[C@H](C)[C@H](CN(C)S(=O)(=O)c2cccs2)O3)cc1	.	.	.	1	.
COc1ccc(-c2cnc3c(c2)C(=O)N([C@H](C)CO)C[C@H](C)[C@@H](CN(C)C(=O)NC2CCCC2)O3)cc1	.	.	.	1	.
Oc1c(Br)cc(C2N=C(c3ccccc3)NO2)cc1Br (stereo unspecified)	32*	-6	8	.	3
C[C@@H]1CN([C@@H](C)CO)C(=O)Cc2cc(NC(=O)Nc3ccc(C(F)(F)F)cc3)ccc2O[C@H]1CN(C)C(=O)NC1CCCCC1	.	.	.	0	.
C(=NN=C(NN=Cc1cccs1)NN=Cc1cccs1)c1cccs1	44*	6	2	-1	2
CCCCC(=O)NNC(=S)NC(=O)c1ccc(C)cc1	6	8	0	2	-7
Cc1cccc2c1-c1sc(C(=O)NCCCN3CCCC(C)C3)cc1CO2 (stereo unspecified)	22	-7	+	2	-11
C[C@H](CO)N1C[C@H](C)[C@H](CN(C)C(=O)Nc2cccc3ccccc23)Oc2ccc(NC(=O)NC3CCCCC3)cc2C1=O	.	.	.	-1	.
Cc1ccc2[nH]c3c(=O)n(CCCN4CCOCC4)cnc3c2c1	8	-5	13	.	3
COc1ccc(-c2ccnc3nc(N4CCOCC4)nn23)cc1	34*	-4	84*	.	-10
COc1cc(/C=N/NC(=O)c2cnn3c(C)cc(-c4ccccc4)nc23)ccc1O	37*	6	-2	.	0
CC(=O)Nc1cccc(NC(=O)c2c(-c3ccccc3Cl)noc2C)c1	-2	2	-3	.	3
Cc1cc(-c2ccccc2)nc(N/N=C/c2ccc(O)cc2)n1	26	-6	-3	2	6
Nc1c(-c2ccc3c(c2)OCCO3)oc2ccccc2c1=O	-2	0	+	1	-5
O=C(c1ccc2c(c1)N(Cc1ccccc1)C(=O)c1ccccc1S2)N1CCCC1	3	18	0	34*	0
SMILES	GDH-TPI counter	Yp Topo-I inh	FBA Mtb inh	TcdB GH inh	PrPC surface inh
CCCn1c(=N)c(C(=O)NC2CCCC2)cc2c(=O)n3cccc(C)c3nc21	7	12	+	.	-26
COc1ccc(CN2C(=O)NC(=O)/C(=C/c3ccc([N+](=O)[O-])s3)C2=O)cc1	31*	-25	-6	0	-9
CC(C)C(=O)N1N=C(c2ccc(NS(C)(=O)=O)cc2)CC1c1cccs1 (stereo unspecified)	29	-6	+	5	12
CCN(CC)S(=O)(=O)c1cc(C(=O)Nc2cccnc2)ccc1Cl	-7	-10	2	.	-6
O=C(N[C@@H]1CC[C@H](CCNS(=O)(=O)Cc2ccccc2)O[C@H]1CO)c1ccccc1F	.	.	.	-3	.
C[C@H](CO)N1C[C@H](C)[C@H](CN(C)C(=O)Nc2ccc(F)cc2)OCCCC[C@H](C)Oc2ccc(NC(=O)Nc3ccccc3)cc2C1=O	.	.	.	1	.
CCCNC(=O)c1c(C)cc(=O)oc1C	47*	1	1	.	-7
COc1ccc(-c2cc(=O)c3c(O)c(OC)c(O)cc3o2)cc1	19	-7	-2	1	-9
CC(C)Cc1nc2oc3c(Cl)ncnc3c2c2c1CCCC2	1	0	-2	0	4
COc1ccc(-c2cc(-c3ccco3)[nH]c(=O)c2C#N)cc1	22	-5	123*	0	-12
COc1ccc(/C=C/C(=O)NC(=S)Nc2ccc(S(=O)(=O)Nc3cc(OC)ncn3)cc2)cc1	25	1	0	-1	0
C[C@@H]1CN([C@@H](C)CO)C(=O)c2cc(NS(=O)(=O)c3cccs3)ccc2O[C@@H]1CN(C)S(=O)(=O)c1ccc(Cl)cc1	.	.	.	-2	.
CCC(=O)c1ccc(N2CCN(C(=O)c3cccs3)CC2)c(F)c1	32*	-3	2	0	6
CC(/C=N/NC(=O)c1nnn(-c2nonc2N)c1CN(C)C)=C\c1ccco1	35*	3	2	-4	-5
Cc1cccn2c(=O)c(/C=C(\C#N)C(=O)NC3CCS(=O)(=O)C3)c(Oc3ccccc3Cl)nc12 (stereo unspecified)	7	28	18	0	-6
CCN(CC)c1ccc2c(-c3ccc(S(=O)(=O)O)cc3S(=O)(=O)[O-])c3ccc(=[N+](CC)CC)cc-3oc2c1	15	+	0	-43	.
CO[C@@H]1CN(C)C(=O)c2cc(NC(=O)Nc3ccccc3)ccc2OC[C@H](C)N(C(C)=O)C[C@@H]1C	.	.	.	2	.
CSc1ccc(/C=C2\C(=N)N3N=C(CC(=O)N4CCOCC4)SC3=NC2=O)cc1	18	6	0	1	4
Cc1c(Cc2ccccc2)c(NCCCO)n2c(nc3ccccc32)c1C#N	9	15	12	0	-2
CC(=O)N1N=C(c2ccccc2)OC12CCCC2	-2	-2	0	-1	1
CC(C)c1ccccc1-n1c(SCC(=O)c2ccc3c(c2)NC(=O)CO3)nc2ccccc2c1=O	13	41	122*	.	3
COc1cc(NC(=O)/C=C/c2ccccc2)c(C(=O)O)cc1OC	44*	1	-7	-1	-4
CC1(C)O[C@@H]2[C@H](O1)[C@@H](COS(=O)(=O)O)O[C@H]2n1c(=S)[nH]c2c(=O)[nH]c(N)nc21	1	0	-1	12*	-1
CCOC(=O)/C(C#N)=C/Nc1ccccc1OC	44*	-1	-13	.	-5
Cc1nc2c(C)cccc2cc1C(=O)N/N=C/c1ccc(N(C)C)cc1	51*	6	3	-1	3
COc1ccc(-c2c(O)c(C#N)c(-c3ccccc3)n(-c3ccc(OC)cc3)c2=O)cc1	0	-1	24	.	-7
